# Laboratory results from PubChem BioAssay (NCI).
# Several values for one entry are separate records, joined by “and”; a condition that tells them apart may be missing. Equal entries are not always repeated. Compounds without any hit were thinned out: in the full panel of roughly 83,000, 20% have a hit.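 Treatment: one concentration, 48 hours, 96-well format. Scoring: percent growth, with anything below 10 considered active.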 Activity calls are given as the source filed them.
# Assays:
# Assay in all cases: NCI-60 one-dose screen, 48 h (100 = growth as untreated, 0 = no growth, -100 = all killed)
# Conditions in all cases: 10 µM unless noted
# [1] = tested on: T-47D breast
# [2] = tested on: BT-549 breast
# [3] = tested on: MDA-MB-435 melanoma
# [4] = tested on: MCF7 breast
# [5] = tested on: HCT-116 colon
# [6] = tested on: HCC-2998 colon
# [7] = tested on: KM12 colon
# [8] = tested on: SW-620 colon
SMILES,growth [1],growth [2],growth [3],growth [4],growth [5],growth [6],growth [7],growth [8]
CN(C)c1ccc(/C=C(\C#N)c2ccccc2)cc1,39.5% (inactive) and 36.1% (inactive) and 29.8% (inactive),51.3% (inactive) and 52.8% (inactive) and 49.5% (inactive),-44.1% (active) and -7.42% (active) and -26.3% (active),23.6% (inactive) and 24.5% (inactive) and 33% (inactive),17.4% (inactive) and 27.1% (inactive) and 19.8% (inactive),-28.9% (active) and 68.2% (inactive) and 47.7% (inactive),13% (inactive) and 38.8% (inactive) and 28.7% (inactive),
CC(CN=Cc1ccccc1O)N=Cc1ccccc1O (centres undefined),96.9% (inactive) and 94.2% (inactive),67.1% (inactive) and 118% (inactive),94% (inactive) and 122% (inactive),94.9% (inactive) and 95.8% (inactive),104% (inactive) and 102% (inactive),,102% (inactive) and 113% (inactive),110% (inactive) and 96.8% (inactive)
CCN(CC)CCCC(CNc1ccnc2cc(Cl)ccc12)c1ccc(Cl)cc1 (centres undefined),-41.1% (active) and 114% (inactive),10.4% (inactive) and -11.4% (active),-93.3% (active) and -61.5% (active),-31.8% (active) and 70.3% (inactive),-15.1% (active) and -20.3% (active),-76.8% (active) and -93.6% (active),1.49% (active) and 33.3% (inactive),6.45% (active) and -100% (active)
N#C/C(=C/c1c(O)ccc2ccccc12)C(N)=O,87.5% (inactive),93.7% (inactive),104% (inactive),95.1% (inactive),101% (inactive),,93.8% (inactive),94.6% (inactive)
CC1CCCC(=O)O1 (centres undefined),101% (inactive) and 106% (inactive),104% (inactive) and 105% (inactive),97.2% (inactive) and 107% (inactive),96.3% (inactive) and 101% (inactive),105% (inactive) and 94.6% (inactive),98.3% (inactive),97.7% (inactive) and 106% (inactive),
CN(C)CCC(=O)c1ccc(Cl)cc1,110% (inactive) and 97.4% (inactive),107% (inactive) and 98.8% (inactive),113% (inactive) and 110% (inactive),90.6% (inactive) and 86.2% (inactive),101% (inactive) and 102% (inactive),97.3% (inactive),108% (inactive) and 109% (inactive),
O=CC(O)C(O)C(O)CO (centres undefined),109% (inactive) and 96.5% (inactive),104% (inactive),112% (inactive) and 109% (inactive),97.5% (inactive) and 94.6% (inactive),112% (inactive) and 102% (inactive),101% (inactive),103% (inactive) and 102% (inactive),107% (inactive) and 104% (inactive)
O=C(CCc1ccc(O)cc1)N/N=C/c1cc(Br)ccc1O,33.3% (inactive),52.4% (inactive),55.8% (inactive),38.9% (inactive),46.7% (inactive),50.1% (inactive),28.1% (inactive),59.5% (inactive)
Cc1cc(O)c(C(C)C)cc1N,16.1% (inactive) and 71.8% (inactive),109% (inactive) and 98.1% (inactive),117% (inactive) and 98.9% (inactive),94.3% (inactive) and 92.7% (inactive),87.2% (inactive) and 104% (inactive),105% (inactive) and 94.2% (inactive),110% (inactive) and 114% (inactive),109% (inactive) and 102% (inactive)
CCOc1ccc(Nc2c3ccccc3nc3ccccc23)cc1,91.5% (inactive) and 13.1% (inactive) and 22.8% (inactive),94.4% (inactive) and 41.6% (inactive) and -3.76% (active),103% (inactive) and 24.5% (inactive) and 30.9% (inactive),91.3% (inactive) and 20.1% (inactive) and 8.99% (active),87.6% (inactive) and -13.1% (active) and 13.2% (inactive),39.8% (inactive),99.8% (inactive) and 18% (inactive) and 33.3% (inactive),92.8% (inactive) and 21% (inactive) and 29.1% (inactive)
COc1ccc(-c2cn[nH]c2-c2cc(OC)c(OC)c(OC)c2)cc1N,73% (inactive) and 86.7% (inactive),30.8% (inactive) and 5.24% (active),-47.4% (active) and -19% (active),21.6% (inactive) and 15.8% (inactive),3.95% (active) and 7.78% (active),13.7% (inactive) and 23% (inactive),9.16% (active) and 16.9% (inactive),24.7% (inactive) and 27.7% (inactive)
C[N+](C)(C)CN1C(=O)c2ccccc2C1=O,96.5% (inactive),98.6% (inactive),97.6% (inactive),92.7% (inactive),104% (inactive),108% (inactive),111% (inactive),107% (inactive)
CC(C)N=c1cc2n(-c3ccc(Cl)cc3)c3ccccc3nc-2cc1Nc1ccc(Cl)cc1,38.3% (inactive) and 32.9% (inactive) and 41.5% (inactive),41.2% (inactive) and 11.6% (inactive) and -4.5% (active),-25.6% (active) and -22.8% (active) and -46.2% (active),11.9% (inactive) and 18.4% (inactive) and 10.5% (inactive),-54.6% (active) and -63.1% (active) and -82.7% (active),16.8% (inactive) and -34.4% (active) and -17.4% (active),12.6% (inactive) and 5.23% (active) and -1.86% (active),13.4% (inactive) and 9.23% (active) and 6.7% (active)
Cc1nn(-c2ccc(Cl)cc2)c2ncnc(N/N=C/c3ccccc3O)c12,13.3% (inactive) and 23.8% (inactive),36% (inactive) and 36.4% (inactive),27.3% (inactive) and 23.7% (inactive),8.28% (active) and 12.1% (inactive),26.7% (inactive) and 21.6% (inactive),31% (inactive) and 39.7% (inactive),28.4% (inactive) and 22.2% (inactive),
O=C(CN1CCOCC1)N1CCOCC1,110% (inactive) and 101% (inactive),96.9% (inactive),116% (inactive) and 101% (inactive),110% (inactive) and 105% (inactive),104% (inactive) and 107% (inactive),104% (inactive) and 105% (inactive),110% (inactive) and 106% (inactive),105% (inactive) and 109% (inactive)
CC(C(=O)O)n1cc(C#N)c(=O)[nH]c1=O (centres undefined),108% (inactive) and 101% (inactive),99.4% (inactive),94.8% (inactive) and 106% (inactive),101% (inactive) and 93% (inactive),105% (inactive),101% (inactive) and 104% (inactive),101% (inactive) and 107% (inactive),101% (inactive) and 106% (inactive)
CNc1cc(-c2cccc(OC(F)(F)F)c2)nc2ccc(N3CCCC3)cc12,-40.3% (active) and -55% (active) and -40.4% (active),-81.3% (active) and 74.1% (inactive) and 76.4% (inactive),35.8% (inactive) and -86.4% (active) and -70.6% (active),3.84% (active) and -19.7% (active) and 0.755% (active),-76% (active) and -90.3% (active) and -76.6% (active),25.9% (inactive) and -53.7% (active) and -32.7% (active),12.5% (inactive) and -3.68% (active) and 1.48% (active),
